Measured values as given in PubChem BioAssay (NCI).
This is part of a sample that, as a whole, favours compounds with a hit. Of some 79,000 tested, about 15% had one in any assay. The source made the active and inactive calls. Rule as the data show it: active = growth inhibition above about 70%; inactive = the rest.

Test: NCI Yeast Anticancer Drug Screen. Data for the CLN2oe strain (AID 163);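 also: 0% = growth of vehicle-only control cultures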
Conditions: S. cerevisiae CLN2oe strain, stronger effect = higher value
Method: Growth inhibition of yeast strains with defined genetic alterations is measured as a screen for potential anti-cancer activity. Selected strains with alterations in DNA damage repair or cell cycle control were exposed to compounds and growth inhibition was measured relative to vehicle treated controls. The strain used in this assay is CLN2oe

Measured: growth inhibition

COc1cc(CC2CC(c3ccc4c(c3)OCO4)OC2=O)cc(OC)c1OC (stereo not given)
inactive: at 1.2 µM 2% | at 3.7 µM 1% | at 11.0 µM 5% | at 33.0 µM 7% | at 100.0 µM 15%

O=C1C2C(C(=O)N1c1ccc(OCc3ccccc3)cc1)C1c3ccccc3C2C2CCCCN21 (stereo not given)
inactive: at 1.2 µM -5% | at 3.7 µM -10% | at 11.0 µM -12% | at 33.0 µM -12% | at 100.0 µM 56%

Cc1cc(O)cc(O)c1N=Nc1ccc([N+](=O)[O-])cc1
inactive: at 1.2 µM 24% | at 3.7 µM 22% | at 11.0 µM 30% | at 33.0 µM 42% | at 100.0 µM 55%

Nc1ccc2c(c1)C(=O)c1cccc(N)c1C2=O
inactive: at 1.2 µM -2% | at 3.7 µM 3% | at 11.0 µM 19% | at 33.0 µM 37% | at 100.0 µM 48%

Nc1ccccc1CC(O)C(=O)O (stereo not given)
inactive: at 1.2 µM 5% | at 3.7 µM 9% | at 11.0 µM 13% | at 33.0 µM 25% | at 100.0 µM 42%

CC(=O)Nc1ccc(/C=C(\C#N)c2ccc(C)cc2)cc1
inactive: at 1.2 µM -3% | at 3.7 µM -1% | at 11.0 µM -3% | at 33.0 µM 8% | at 100.0 µM 20%

CC1=C(C)Cc2c(O)ccc(O)c2C1
inactive: at 1.2 µM -10% | at 3.7 µM -8% | at 11.0 µM -7% | at 33.0 µM -11% | at 100.0 µM 33%

COc1cc(C2c3cc4c(cc3OC(NNc3ccccc3)C2C)OCO4)cc(OC)c1OC (stereo not given)
active: at 33.0 µM 89% | at 100.0 µM 79%
inactive: at 1.2 µM 41% | at 3.7 µM 40% | at 11.0 µM 46%
